# Screening data: PubChem BioAssay, National Center for Advancing Translational Sciences (NCATS)
# Most compounds without a hit are left out; they make up all but 19% or so of the library.
# HT1080 IDH1KD tx: qHTS for induction of synthetic lethality in tumor cells producing 2HG: qHTS for the HT-1080-IDH1KD cell line | HT-1080 IDH1 knockdown viability, ATP luminescence, 48 h | Potency, µM (series often up to 46.1 µM), inactives show at the top dose activity, negative = toxicity, most hits filed as cytotoxic | 360,000 tested, 2% active | AID 686971, 2013;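 further: potency means the concentration at half of the fitted maximal effect; 0% = DMSO wells and -100% = cell-free medium wells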
#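 HT-1080-IDH1KD cells (IDH1 knocked down), 750/well in RPMI with 5% FBS, treated with compound 48 h at 37 degrees C. Viability by CellTiter-Glo luminescence, normalised to DMSO and no-cell wells; concentration-response curves classed.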
# TDP1 cell CPT: qHTS for Inhibitors of human tyrosyl-DNA phosphodiesterase 1 (TDP1): qHTS in cells in presence of CPT. AID 686979, 2013. 420,000 tested, 12% active. Potency, µM (titrated, usually from 46.2 µM), for inactives: at the highest dose activity change, negative = growth inhibition, most hits filed as inhibitors. chicken DT40 Tdp1-/-;hTDP1 cells + 20 nM CPT, ATP luminescence, 48 h; further: potency means the concentration at half of the fitted maximal effect; nearly all actives have a fitted effect of over 55% in size
#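 Cell growth measured by CellTiter-Glo luminescence after a minimum 48 h, 37 C compound exposure with 20 nM CPT in Tdp1-knockout DT40 cells stably expressing hTDP1, seeded 400/well; qHTS titration format.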
# ELG1 DNA repair: qHTS screen for small molecules that inhibit ELG1-dependent DNA repair in human embryonic kidney (HEK293T) cells expressing luciferase-tagged ELG1; 330,000 tested, 2.3% active; AID 504467, 2011; Potency, µM (series often up to 46.1 µM), for inactives: at the highest dose activity change, negative = inhibition, usual class: inhibitors; HEK293T ELG1-luciferase reporter, luminescence, 16 h; DNA damage induced by 5-fluorouridine; further: potency means the concentration at half of the fitted maximal effect; nearly all actives have a fitted effect of over 55% in size
#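 Quantitative HTS, concentration-response format. 2,000 cells/well co-treated with 5-fluorouridine and compound, 16 hr in 5% CO2 at 37 °C; ONE-Glo luminescence read after 30 min.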
# IL-1B inflam inh: qHTS for Inhibitors of Inflammasome Signaling: IL-1-beta AlphaLISA Primary Screen; THP-1 LPS/ATP IL-1B secretion, AlphaLISA, 16 h; stronger effect = lower value; activity change, % at 57.5 µM; 360,000 tested, 4.7% active; in the data active means activity change below about -50%; inconclusive means mostly about -30% to -49%
#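 Secreted IL-1B measured by AlphaLISA bead assay after 16 h compound exposure of THP-1 cells; compounds (final up to 57.5 uM) added 1 h before LPS (250 ng/mL) and ATP (1.25 mM) stimulation; lower signal means less secretion.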
# TDP1 cell noCPT: qHTS for Inhibitors of human tyrosyl-DNA phosphodiesterase 1 (TDP1): qHTS in cells in absence of CPT | DT40 Tdp1-/- hTDP1 cells, no CPT, ATP luminescence, 48 h | AID 686978, 2013 | Potency, µM (highest dose often 46.2 µM), for inactives: at the highest dose activity change, negative = growth inhibition, most hits filed as inhibitors | 420,000 tested, 15% active; further: potency means the concentration at half of the fitted maximal effect; nearly all actives have a fitted effect of over 55% in size
#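 No-CPT arm: Tdp1-/-;hTDP1 DT40 cells (400/well) plus compounds, incubated ≥48 hr at 37 °C. Readout CellTiter-Glo luminescence.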
# HT1080-NT tox: qHTS for induction of synthetic lethality in tumor cells producing 2HG: qHTS for the HT-1080-NT fibrosarcoma cell line; 360,000 tested, 1.6% active; HT-1080-NT fibrosarcoma viability, CellTiter-Glo ATP luminescence, 48 h; Potency, µM (doses to about 46.1 µM), without a hit: top-dose activity, negative = less viability, actives largely listed as cytotoxic;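 further: NT is the 2HG producing partner of a matched IDH1 knockdown line; potency means the concentration at half of the fitted maximal effect; 0% = DMSO-treated cells and -100% = media-only wells without cells; nearly all actives have a fitted effect of over 55% in size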
#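 A 48-hour cytotoxicity screen used HT-1080-NT cells plated 2 hours before compound delivery. ATP-based CellTiter-Glo luminescence measured viability, normalized to DMSO and no-cell controls.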
# The depositor's hits bear a star; ? = inconclusive; . = no result shown; ! = a repeat was not active; [ ] = another dose, or the depositor's remark. Unless noted, the call rests on the fitted dose curve; in most records, active means well fitted curve in the direction sought with a large enough effect; inconclusive means small, poorly fitted or top-dose-only effect, or another doubt; inactive means no such curve, though single readings can be large; an effect the other way counts as inactive or inconclusive. Unless noted, on the % scale 0 is the no-effect control and ±100 the full control effect.
SMILES,HT1080 IDH1KD tx,TDP1 cell CPT,ELG1 DNA repair,IL-1B inflam inh,TDP1 cell noCPT,HT1080-NT tox
CCCN1CCC(NC(=S)Nc2cccc(Cl)c2Cl)CC1,-7%,18µM*,-2%,12,?,-18%
CC(=O)Oc1ccc(N2C(=O)C3C(C2=O)C2(C)C=CC3(C)O2)cc1 (stereo not given),.,.,-3%,.,.,.
O=C(c1cc(-c2ccc(Cl)cc2)on1)N(Cc1cccc(F)c1)Cc1ccco1,.,?,.,.,18µM*,.
CN1CCN(CCNC(=O)Nc2ccccc2C(F)(F)F)CC1,7%,6%,15%,11,2%,9%
C[C@H](O)CNC(=O)c1[nH]cnc1C(=O)Nc1ccc(CNC(=O)OC(C)(C)C)cc1,1%,?,.,-10,?,-21%
O=C(NCc1cccnc1)c1cc(C2CCCCN2S(=O)(=O)c2ccc(F)cc2F)on1 (stereo not given),-6%,?,.,38,?,4%
CCOc1ccccc1NC(=O)COC(=O)c1ccccc1SCC(=O)N1CCCC1,-12%,?,?,11,16µM*,0%
CCN1CCN(CCCNC(=O)c2cc3c(=O)oc4ccc(C)cc4c3s2)CC1,-22%,?,?,?,?,-26%
COc1cccc(CN2CCCC(c3nc(-c4ccncc4)ncc3-c3ccccc3C)C2)c1O (stereo not given),.,?,.,.,-32%,.
CC1(c2nnnn2Cc2ccccc2)CCC(=O)N1CCc1ccccc1F (stereo not given),-16%,-21%,.,-20,-12%,0%
O=[N+]([O-])c1cccc(-c2nc3ccc([N+](=O)[O-])cc3[nH]2)c1,5%,10µM*,-19%,-16,21µM*,5%
COc1ccc(/C=N/n2cnc3c([nH]c4ccc(F)cc43)c2=O)cc1CSc1ccccn1,24%,1.2µM*,-1%,3,7.3µM*,28%
O=S1(=O)c2ccccc2OC(COCc2ccccc2)CN1C1CC1 (stereo not given),-4%,18µM*,-1%,18,18µM*,-6%
CC(C)CC(C(=O)NC1CCCC1)N(Cc1cccs1)C(=O)c1snc(C(N)=O)c1N (stereo not given),-7%,?,18µM*,-13,?,1%
Cc1ccc(CNc2ncnc3sc(C(=O)N4CCC(N5CCCC(O)C5)CC4)c(C)c23)o1 (stereo not given),.,2%[9.04 µM],.,.,2%,.
COc1ccc(S(=O)(=O)N2CCOCC2)cc1NC(=O)CCc1nc2ccccc2c(=O)[nH]1,2%,?,16%,-10,7%,-3%
CC(C(=O)Nc1ccc2c(c1)OCCO2)N(C)Cc1c(F)cccc1Cl (stereo not given),-22%,?,?,?,?,-12%
COC(=O)c1cc(C(=O)c2c(C)cc3ccccn23)cc([N+](=O)[O-])c1,?,8.2µM*,-17%,34,12µM*,16µM*
COc1cccc(CNC(=O)[C@@H]2CCCN2C(=O)[C@@H]2CCCN2C(=O)c2ccc(Cl)cc2)c1,-1%,?,.,17,?,4%
CCOC(=O)C1=C[C@@H](C(C)(C)C)N(S(=O)(=O)c2ccc(C)cc2)[C@H]1c1cccc2ccccc12,-23%,?,.,7,?,-30%
N#CCC(=O)Nc1ccc(C(=O)NNC(=O)CCN2CCN(c3ccccc3)CC2)cc1,10%,-1%,1%,3,10%,17%
Cc1ccc(S(=O)(=O)c2cn(Cc3ccccc3)c3cc(N4CCCCC4)c(F)cc3c2=O)cc1,.,8.2µM*,.,.,16µM*,.
CCCS(=O)(=O)NC(=O)C1(C)CCN(C(=O)c2ccc3c(c2)OCO3)C1 (stereo not given),18%,-16%,.,24,-3%,?
C=CCn1c(SCC(=O)N2CCCC2)nc2c([nH]c3ccccc32)c1=O,-16%,1%,-3%,8,4%,-6%
COc1cc(-c2cnc3c(NC(C)=O)cc(-c4ccccc4CN(C)C)cn23)cc(OC)c1OC,?,23µM*,.,63,18µM*,?
SMILES,HT1080 IDH1KD tx,TDP1 cell CPT,ELG1 DNA repair,IL-1B inflam inh,TDP1 cell noCPT,HT1080-NT tox
CC(=O)Nc1c(Cl)c(Cl)c2c(c1Cl)C(=O)c1cc(Cl)ccc1-2,16%,?,.,2,?,3%
NC(=S)NN=C(c1ccc(F)cc1)C1CC1,17%,21µM*,.,-86*,?,12%
Cc1c(Cl)cccc1NC(=S)NC1CCN(Cc2ccccc2)CC1,-12%,?,-18%,-73*,?,-21%
CCNC(=O)C1(C)CCCN(C(=O)c2ccc(C(F)(F)F)nc2C)C1 (stereo not given),22%,-1%,.,-5,1%,24%
CC(C)c1ccc(NC(=O)c2ccc(F)c(S(=O)(=O)N3CCN(c4ccccc4F)CC3)c2)cc1,.,-11%,.,.,?,.
CCc1ccc(NC(=O)C(=O)NCCN2CCN(Cc3ccc([N+](=O)[O-])cc3)CC2)cc1,1%,10µM*,-15%,18,9.2µM*,-2%
O=C(CNC(=O)c1ccco1)OCC(=O)c1ccc([N+](=O)[O-])cc1,0%,?,-1%,-76*,?,6%
O=C(Nc1cc(S(=O)(=O)N2CCOCC2)ccc1O)c1ccc(S(=O)(=O)N2CCCCC2)cc1,2%,?,-6%,-5,?,13%
O=C(c1cc([N+](=O)[O-])ccc1N1CCOCC1)N1CCN(c2ccc([N+](=O)[O-])cc2)CC1,-14%,13µM*,9%,-11,15µM*,-9%
Cc1nc2nc(NC(=O)CC(C)C)[nH]n2c(=O)c1Cc1ccccc1,.,-12%,.,.,-11%,.
